From PMC7819943, “Rice protein-binding microarrays: a tool to detect cis-acting elements near promoter regions in rice”
Over roughly 68,000 sequences, “fluorescence intensity (a.u.)” has its median near 9,100; the highest 2% begin near 16,000. What follows is part of a selection rich in the highest values, with near analogues and random picks from the rest.

What follows are sequences tested against OsWRKY34 (Oryza sativa, UniProt Q0JBA9 1-250) (assay: protein-binding microarray (RPBM); PBS, 2% BSA, 51.3 ng/ul salmon testes DNA, 50 uM zinc acetate, 200 nM TF, 25 C, 1 h; high values mean tight binding). Conditions: protein: recombinant; tags: N-terminal polyhistidine and DsRed monomer fusion (pET32a); label: CyDye5-dUTP incorporated in the synthesized complementary strand; 3' TTTTT single-stranded linker to array surface; dsDNA, one strand shown.
OsWRKY34, sequence (Q0JBA9 entry or part of it): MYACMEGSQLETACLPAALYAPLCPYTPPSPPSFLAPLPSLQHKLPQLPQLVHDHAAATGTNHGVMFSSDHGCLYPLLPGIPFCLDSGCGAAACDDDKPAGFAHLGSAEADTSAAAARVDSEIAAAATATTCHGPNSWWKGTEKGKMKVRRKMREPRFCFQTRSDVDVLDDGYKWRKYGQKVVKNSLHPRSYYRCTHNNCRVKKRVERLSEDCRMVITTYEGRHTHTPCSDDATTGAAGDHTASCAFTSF
How it was run: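 The binding signal is fluorescence intensity per array feature (arbitrary units). Readings came from an Axon 4000B scanner after a washed, 2% BSA-blocked, double-stranded custom Agilent array had been incubated for 1 h at 25 °C with 200 nM protein and 50 µM zinc acetate. The protein was a Ni–NTA-purified transcription factor fused N-terminally to polyhistidine and DsRed, expressed in E. coli BL21-CodonPlus.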

| Sequence | binding signal |
| --- | --- |
| ATCCCAAAATAATGTGTTCGGGTGGGCGGGCGGGAAATATCGGAGTCACCTAGTGCAG | 23000 fluorescence intensity (a.u.) |
| GCGCCGTTGTTCTTCCTGCCACATCCATCCTGGTGAGCACCGGAGTCACCTAGTGCAG | 12700 fluorescence intensity (a.u.) |
| TATCACGATATTCTACCTCGCTCTCATGGGCTAGATCACCCGGAGTCACCTAGTGCAG | 9500 fluorescence intensity (a.u.) |
| ACATATTGGTTGACTTTTTGCCGGGTCCACCGATTGGCACCGGAGTCACCTAGTGCAG | 17700 fluorescence intensity (a.u.) |
| CTCGACCACACATATATGTTCGATACATTCCATATCTTCCCGGAGTCACCTAGTGCAG | 10700 fluorescence intensity (a.u.) |
| GCGGTGGCGGTTGGGGTGGCGAGTGGGGAGGAGGAGGCGGCGGAGTCACCTAGTGCAG | 18900 fluorescence intensity (a.u.) |
| GCCTCTGCCAGCCGACGGCCGTTCGGCCCTCCGCGCACGCCGGAGTCACCTAGTGCAG | 8320 fluorescence intensity (a.u.) |
| TCACCGGGCGGTCACCGGAGGCGGAGGCGGAGGGAGGGGCCGGAGTCACCTAGTGCAG | 10200 fluorescence intensity (a.u.) |
| AGGGAGGAGTACATCTAGTAGTATAGGGGAGAGGGTGGGCCGGAGTCACCTAGTGCAG | 11500 fluorescence intensity (a.u.) |
| CTCCGTCACTCAGATTTAATACATGACTCTCTATTATTCCCGGAGTCACCTAGTGCAG | 9060 fluorescence intensity (a.u.) |
| GGGTGGGTTGATTTGATAGACTTCTTTTGCTTTTGATAAACGGAGTCACCTAGTGCAG | 29100 fluorescence intensity (a.u.) |
| GCAACGGGGAGGTGGGCGGAGGTGCGGCGCGGCGGCGGGCCGGAGTCACCTAGTGCAG | 10300 fluorescence intensity (a.u.) |
| CCTTACCGTACAAGGGAGGAGGAGGTGGTGGTGGTGGAGGCGGAGTCACCTAGTGCAG | 13000 fluorescence intensity (a.u.) |
| TCAAAATGTTCGACACCGTTGACTTTTTAACACATGTTTGCGGAGTCACCTAGTGCAG | 14400 fluorescence intensity (a.u.) |
| CTCTCGTGGTGTGGTGTGGACAAGAAAGGAAGGAAAGATGCGGAGTCACCTAGTGCAG | 8700 fluorescence intensity (a.u.) |
| GTGGCGACTGTTATCCCTAATTTTGCGGACTTGCTCTGATCGGAGTCACCTAGTGCAG | 9800 fluorescence intensity (a.u.) |
| CTCCTCGGGCTAAAAGTGGTAATACGCGTTTCTCAAGCTTCGGAGTCACCTAGTGCAG | 9930 fluorescence intensity (a.u.) |
| ATGCATTTCTTTTAGGATTTGTGATGTATTTTTCGTTTGACGGAGTCACCTAGTGCAG | 9640 fluorescence intensity (a.u.) |
| ACACTTTCTCTCTTGTACACTTTCATTTCACGTGTCTAAACGGAGTCACCTAGTGCAG | 17500 fluorescence intensity (a.u.) |
| GAATTTTTTTTTCGTTTTTTTCAATTCGTTATTCTTTTCTCGGAGTCACCTAGTGCAG | 12300 fluorescence intensity (a.u.) |
| CGACAGTTTCCTTTTTCGCGACCACTTCCGATCTCCTAAACGGAGTCACCTAGTGCAG | 17000 fluorescence intensity (a.u.) |
| GTCACCTTTTCTTTTATCAACATTCATTTGTTTTATTACTCGGAGTCACCTAGTGCAG | 8270 fluorescence intensity (a.u.) |

| Sequence | binding signal |
| --- | --- |
| ATCGTTTGGGGTCATTTTCTGCGGTTTGGTGGTGTTGTGCCGGAGTCACCTAGTGCAG | 11100 fluorescence intensity (a.u.) |
| ATCCATGGGCCTCGTTGGTTATAGCCTGTGTGCATCAACACGGAGTCACCTAGTGCAG | 8230 fluorescence intensity (a.u.) |
| CTCTCCTCTCTTCTCGAGCGCGGCGGCGGTGGTGGGGAGGCGGAGTCACCTAGTGCAG | 14300 fluorescence intensity (a.u.) |
| GCATGAGTAGGGGATGGCATTAAAACAGGTTGGTCAGGTGCGGAGTCACCTAGTGCAG | 8920 fluorescence intensity (a.u.) |
| CCCGTGTCTTGTGTGTTTCCATTCTCGCGAACCTTCCACACGGAGTCACCTAGTGCAG | 9910 ± 264 fluorescence intensity (a.u.) |
| CTTTGCTCACTCTTTCTTTTCTCTTCAGGTCTCCATTCTTCGGAGTCACCTAGTGCAG | 12200 fluorescence intensity (a.u.) |
| GGGTTGGGTGGGTGCTGTAATATGGGGAGATACTGACTACCGGAGTCACCTAGTGCAG | 19200 fluorescence intensity (a.u.) |
| GATGTTGTTTCCTTTCTTTGGTGGTTTGGTTTGGTTGGGTCGGAGTCACCTAGTGCAG | 29300 fluorescence intensity (a.u.) |
| CCACACTCCTCGCTCGCCTGCCTCTCTGTTCTTAATTAGCCGGAGTCACCTAGTGCAG | 8750 fluorescence intensity (a.u.) |
| CCATTCTTTCATCTCGCTTCACCTCATCGCCATTGCCATCCGGAGTCACCTAGTGCAG | 8810 fluorescence intensity (a.u.) |
| ATTTGTTTCTAAATATTTGACACCGTTGACTTTTTAGCACCGGAGTCACCTAGTGCAG | 24100 fluorescence intensity (a.u.) |
| GATTTTTTCGGACTTGGTCTCGGTCTTTTTGTTTGGTTATCGGAGTCACCTAGTGCAG | 10200 fluorescence intensity (a.u.) |
| GTTCGTTCGCCCTGCTGCTTCTCCCGCCGCATCCATCCCGCGGAGTCACCTAGTGCAG | 9640 fluorescence intensity (a.u.) |
| AATGTTTGGGTTCGAATTTAGTGGGTGGGTTTGGAGTTTGCGGAGTCACCTAGTGCAG | 12800 fluorescence intensity (a.u.) |
| AGTACTCCTCCGTTCTAAATTAGATGTCGTTTTGATTTTTCGGAGTCACCTAGTGCAG | 8570 fluorescence intensity (a.u.) |
| CCCGTTCTAATTCAGTTTCTCCCTTTCTTACCGCATGTACCGGAGTCACCTAGTGCAG | 8490 fluorescence intensity (a.u.) |
| ACCCTCCACCCGCCACCGCCACCGCCGCCTTCGCCGCCGCCGGAGTCACCTAGTGCAG | 9250 fluorescence intensity (a.u.) |
| GGCTGTTGGGTTTGTGGGCTTGTGCTAGGCGTCCCAGCTACGGAGTCACCTAGTGCAG | 17800 fluorescence intensity (a.u.) |
| GAGGGCGGAGGAGGTGGTGAGGGAGGAGGTGCGGAGGCTGCGGAGTCACCTAGTGCAG | 8320 fluorescence intensity (a.u.) |
| CGTTTTTGTGTCTTTCATTTGAGGAGGAACTGCGATTCTTCGGAGTCACCTAGTGCAG | 9400 fluorescence intensity (a.u.) |
| TGTTTTCACTTTCCTCTTCAGTCTTCTTCCTTCTTTCGTTCGGAGTCACCTAGTGCAG | 9140 fluorescence intensity (a.u.) |
| TTCTTTCCTTACGATTTTTGCTCCTGCTCTAGTTCTTGTTCGGAGTCACCTAGTGCAG | 8140 fluorescence intensity (a.u.) |
